Unmarked numbers belong to inactive results. How the calls were made is not given here.
System: Phorbol Ester
Assay: CYP450 and receptor off-target profile – biochemical, Ricerca HitProfilingScreen, selectivity assay for S1P4 agonist project, late-stage follow-up (AID 504400)
Conditions: Ricerca radioligand binding/enzyme panel plus CYP450, at 10 µM, active compounds read high

For `Clc1ccc(OCCOc2ccc(Br)nc2Br)c(Cl)c1`, the inhibition was 4%.
